# Cruzain inh Det = cruzain (T. cruzi) inhibition with detergent | purified cruzain, Z-FR-AMC fluorescence, 0.01% Triton | AID 1478 | Potency, µM, for inactives: max response, negative = inhibition, actives largely listed as inhibitors | 200,000 compounds, 0.43% hits | P25779;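 note: plate controls were neutral wells for no effect and buffer without enzyme for full effect; nearly all actives have a fitted effect of over 40% in size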
# Target sequence (P25779 123-467 limits assumed): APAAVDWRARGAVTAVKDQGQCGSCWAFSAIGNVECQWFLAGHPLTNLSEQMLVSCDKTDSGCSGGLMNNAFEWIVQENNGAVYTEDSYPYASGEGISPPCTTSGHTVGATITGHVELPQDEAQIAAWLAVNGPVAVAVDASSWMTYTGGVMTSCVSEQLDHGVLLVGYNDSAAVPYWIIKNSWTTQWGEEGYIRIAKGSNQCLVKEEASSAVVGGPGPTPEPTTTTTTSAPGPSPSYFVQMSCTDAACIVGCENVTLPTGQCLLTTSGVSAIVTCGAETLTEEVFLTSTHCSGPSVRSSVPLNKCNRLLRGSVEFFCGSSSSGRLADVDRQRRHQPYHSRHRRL
#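 Sodium acetate buffer (100 mM, pH 5.5) containing 5 mM DTT and 0.01% Triton X-100 hosted 1.5 nM cruzain and test compound for 15 min at room temperature. Cleavage of 2 uM Z-FR-AMC was then tracked by fluorescence.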
# Cruzain inh noDet = inhibitors of Trypanosoma cruzi cruzain without detergent; 200,000 compounds, 2.3% hits; AID 1476; purified cruzain, Z-FR-AMC fluorescence, no detergent; Potency, µM, for inactives: max response, negative = inhibition, hits mostly inhibitors;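 note: plate controls were enzyme without inhibitor for no effect and buffer without enzyme for full effect; nearly all actives have a fitted effect of over 40% in size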
#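 Purified cruzain at 1.5 nM, pre-incubated 15 min with compound at room temperature in 100 mM sodium acetate pH 5.5, 5 mM DTT, 0.00005% Triton X-100. Reaction started with 2 uM Z-FR-AMC; AMC fluorescence increase over 60 s gives rate.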
# The depositor's hits bear a star; u = inconclusive. The list is not random: actives were taken first. Their share in the collection is about 2.6%. Calls come from the whole dose curve; as a rule, active = well fitted curve in the direction sought with a large enough effect; inconclusive = small, poorly fitted or top-dose-only effect, or another doubt; inactive = no such curve, though single readings can be large; an effect the other way counts as inactive or inconclusive. Potency is the fitted concentration of half-maximal effect.
SMILES,Cruzain inh Det,Cruzain inh noDet
NC(=O)c1cc(-c2ccccc2)nc(Oc2ccccc2)n1,-3%,-14%
N#CCCn1c(SCC(=O)c2c[nH]c3ccccc23)nc2ccccc21,-6%,u
Cn1cccc1C(=O)N1CCC2(CCN(Cc3nccs3)CC2)CC1,5%,-1%
O=C(/C=C/c1ccco1)NC(=S)Nc1cc(-c2nc3ccccc3s2)ccc1Cl,-7%,6.3µM*
CCc1ccc2[nH]c(O)c(N=Nc3nc(-c4ccccc4)cs3)c2c1,-5%,20µM*
N#C/C(=C\Nc1ccccc1SC(F)(F)F)c1nc(-c2ccc(F)cc2)cs1,5%,-3%
COc1ccc(NC(=O)c2oc3ccccc3c2NC(=O)c2cc3ccccc3o2)cc1,-1%,u
COC(=O)c1cccc(NC(=O)c2cc3sccc3n2C)c1,-17%,25µM*
Cc1ccc(NC(=O)Cn2c(=O)n(Cc3nc(-c4ccccc4)no3)c(=O)c3ccccc32)cc1C,-3%,-21%
Cc1cc(NC(=O)c2ccc(F)cc2)ccc1-c1cc2ccccc2oc1=O,-2%,5%
CC(C)c1ccccc1NC(=O)CN(c1ccccc1)S(=O)(=O)N(C)C,-2%,11%
O=S(=O)(c1ccccc1)N1CCn2c(nc3ccccc32)C1,-7%,-13%
O=c1c2ccccc2nc(CSc2ncnc3nc[nH]c23)n1-c1ccccc1,5%,-13%
CC1CCC(N2CC(=O)N(C3CCCCC3)C(c3ccc(Cl)cc3)C2=O)CC1 (stereo not given),0%,-8%
O=C(NCc1cccn1Cc1ccccc1)Nc1ccc(Br)cc1F,-3%,-2%
N#C/C(=C\c1ccc(OC(=O)c2ccc(Cl)s2)cc1)c1nc2ccccc2[nH]1,-25%,4µM*
O=C(N/N=C/c1cn(-c2cccs2)nc1-c1ccccc1)c1ccccc1Br,-4%,u
COc1ccc(NC(=O)c2[nH]nc3c2CSc2ccccc2-3)c(OC)c1,-2%,6%
COc1ccc(NC(=O)CSc2nc(-c3ccc(F)cc3)c3cccc(C)c3n2)cc1,3%,-7%
C/C(=N\Nc1nc(-c2ccc(C)cc2C)cs1)c1cc2ccccc2oc1=O,-20%,u
Cc1c(C)n(Cc2ccccc2)c2ccc(C(=O)N3CCN(c4ccc(F)cc4)CC3)cc12,-1%,32µM*
COc1ccc(CCn2c(O)c(C=NCc3ccc4c(c3)OCO4)c(=O)[nH]c2=O)cc1OC,-7%,u
CCOc1ncccc1C(=O)OCC(=O)Nc1ccc(-c2nc3ccc(C)cc3s2)cc1,-5%,-3%
Cc1ccc(S(=O)(=O)NCCc2nnc3ccc(SCc4ccc(F)cc4)nn23)cc1,-8%,u
CCS(=O)(=O)N1Cc2ccccc2CC1C(=O)Nc1nnc(SCc2ccc(C#N)cc2)s1 (stereo not given),-6%,25µM*
SMILES,Cruzain inh Det,Cruzain inh noDet
Cc1cccc(C)c1-n1c(C)cc(/C=N\Nc2ccc([N+](=O)[O-])cn2)c1C,-4%,16µM*
Cc1ccc(-c2cc(C(=O)N3CCCc4ccccc43)c3ccccc3n2)cc1,-2%,32µM*
O=C(C1=NN(c2ccccc2)C2C(=O)N(c3ccccc3)C(=O)C12)c1ccccc1 (stereo not given),-4%,-23%
N#CC1=C(N)OC2=C(CCc3ccccc32)C1c1ccccc1 (stereo not given),-10%,-2%
COc1ccc(C2CC(=O)c3cc(-c4nc(-c5cccc([N+](=O)[O-])c5)cs4)c(=O)n(-c4ccc(C)c(C)c4)c3C2)cc1 (stereo not given),-3%,24%
COc1ccc(NC(=O)c2cc(Cl)ccc2Cl)c([N+](=O)[O-])c1,-4%,-5%
O=C(COC(=O)c1cccs1)Nc1nc(-c2ccccc2)cs1,0%,10µM*
CN(C)S(=O)(=O)c1ccc(C(=O)Nc2nnc(SCc3ccccc3)s2)cc1,-3%,3.2µM*
N#C/C(=C/c1ccc(N2CCCC2)c([N+](=O)[O-])c1)c1nc2ccccc2[nH]1,-1%,-21%
CC1CCCN(S(=O)(=O)c2ccc(NC(=O)c3nc(SC(C)C)ncc3Cl)cc2)C1 (stereo not given),-1%,2%
O=C(CSc1nnc(-c2c[nH]c3ccccc23)o1)c1ccc(-c2ccccc2)cc1,-1%,5µM*
O=C(COC(=O)/C=C/c1ccc(Cl)cc1Cl)Nc1cc(C(F)(F)F)ccc1N1CCOCC1,-3%,13µM*
CCOC(=O)C1CCCN(C(=O)c2ccc3c(c2)N(Cc2ccccc2)C(=O)c2ccccc2S3(=O)=O)C1 (stereo not given),1%,u
O=C(Nc1cccc(NC(=O)c2ccc(-c3ccc(Br)cc3)o2)c1)c1ccccc1,-12%,5µM*
CCOC(=O)c1sc(NC(=O)CSc2nc3c(c(-c4ccc(OC)cc4)c2C#N)CCCC3)c(C#N)c1C,10%,3.2µM*
CN1c2ccccc2-c2nc(SCC(=O)Nc3ccccc3C(F)(F)F)ncc2S1(=O)=O,-4%,26%
CCCCc1cc(=O)oc2c(CN3CCCC3)c(O)ccc12,25µM*,u
O=C(N/N=C/c1cn(-c2ccccc2)nc1-c1cc2ccccc2o1)c1ccncc1,-11%,24%
COc1cc2c(cc1NC(=O)COc1cc(C)cc(C)c1)oc1ccccc12,0%,5%
COc1ccccc1CNS(=O)(=O)c1ccc2c(c1)NC(=O)CC(=O)N2,1%,-15%
CCCCOCCCNc1ncnc2c1[nH]c1ccccc12,u,-29%
CCOC(=O)c1ccccc1NC(=O)c1sc2ccccc2c1Cl,-1%,5%
Clc1cccc(/C=N/Nc2nc(Cl)nc3ccccc23)c1,-10%,u
COc1ccc(Cn2c(SCC(=O)N3CCN(c4ccc(F)cc4)CC3)nc3ccccc32)cc1,-2%,-9%
Cc1cccc(NC(=O)c2oc3ccccc3c2NC(=O)c2cc(=O)c3ccc(C)cc3o2)c1,-2%,12%
SMILES,Cruzain inh Det,Cruzain inh noDet
CCCn1c(C)nc2c(NCCCN(CC)CC)nc(C)nc21,-5%,-9%
O=C(COc1ccc2oc(-c3ccccc3)cc(=O)c2c1)Nc1ccccc1,-11%,32µM*
Cc1ccc(C(=O)c2sc(Nc3ccccc3F)c(S(=O)(=O)c3ccccc3)c2N)c(C)c1,-3%,6.3µM*
Cc1ccccc1NC(=S)/C(=C(\[O-])c1ccc(C)c([N+](=O)[O-])c1)[n+]1ccccc1,-20%,-22%
CN(Cc1ccccc1)Cn1ccnc1,-1%,4%
CCN(CC)c1cccc(O)c1,1%,-1%
CCCC12C(=O)C(C)(C(c3ccccc3)=C1c1ccccc1)C1C(=O)N(c3ccc(C)cc3)C(=O)C12 (stereo not given),-1%,20µM*
Cc1cc(C)c2c(CC(=O)Nc3c(C(=O)Nc4ccc(Cl)cc4)oc4ccccc34)coc2c1,-2%,-25%
Cc1cc(S(=O)(=O)NCc2ccccc2)ccc1OCC(=O)Nc1cccc([N+](=O)[O-])c1,-5%,25µM*
CCc1nn(-c2ccccc2)c(N)c1C#N,2%,10%

# Source: PubChem
